Assay outcomes as filed in PubChem.
The list is not random: actives were taken first. Their share in the collection is about 1.6%.
KCNQ2 inh = KCNQ2 (rat) channel inhibition. 310,000 compounds, 1.1% hits. AID 2156. B-score at 10 µM. O88943. CHO-K1 KCNQ2, FluxOR thallium flux, 20 min; hits give low values;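 active means fluorescence ratio B-score at most minus 3 library SDs, with starting brightness B-score within 2 library SDs, cut at about -5.5 in these data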
KCNQ2 enhance = potentiators of rat KCNQ2 potassium channel. O88943. CHO-K1 KCNQ2, FluxOR thallium flux fluorescence; hits give high values. B-score at 10 µM. 310,000 compounds, 0.54% hits. AID 2239;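 active means fluorescence ratio B-score at least 3 SD of library B-scores, with initial fluorescence B-score within 3 of them, cut at about 5.3 in these data; same plate scores as AID 2156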;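 further: B-score of peak minus minimum over baseline fluorescence ratio after K+ and Tl+ stimulus; positive B-score means potentiation of KCNQ2 with more thallium influx and brighter signal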
Kir21 confirm = confirmation of mouse Kir2.1 potassium channel inhibitors | Tl flux remaining, % of negative control (hits give low values), % at 10 µM | Kir2.1-expressing cells, FluxOR thallium flux fluorescence; hits give low values | AID 2032 | shares compounds with KCNQ2 enhance | 2,300 compounds, 41% hits;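 active means Primary-screen hit whose thallium flux fell at least 3 control SD below untreated wells in both duplicates, with normal baseline fluorescence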
Target sequence (P35561 whole entry, looked up): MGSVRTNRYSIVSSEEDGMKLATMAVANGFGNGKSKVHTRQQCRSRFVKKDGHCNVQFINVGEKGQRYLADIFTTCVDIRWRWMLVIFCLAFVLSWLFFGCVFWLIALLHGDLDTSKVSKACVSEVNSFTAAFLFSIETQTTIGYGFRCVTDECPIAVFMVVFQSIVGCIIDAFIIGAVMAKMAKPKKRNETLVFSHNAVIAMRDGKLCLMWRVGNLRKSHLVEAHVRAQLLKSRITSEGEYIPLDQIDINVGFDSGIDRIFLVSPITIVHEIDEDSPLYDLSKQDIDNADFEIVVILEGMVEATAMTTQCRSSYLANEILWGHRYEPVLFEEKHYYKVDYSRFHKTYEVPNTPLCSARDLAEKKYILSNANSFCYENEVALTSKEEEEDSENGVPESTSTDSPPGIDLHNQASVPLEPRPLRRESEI
HEK293 ctr = counter-screen for Kir2.1 inhibitors: effect in parental HEK293 cells | shares compounds with KCNQ2 enhance | FluxOR thallium flux fluorescence; 0% = unstimulated blank wells | FluxOR signal as % of negative control (100 = no effect), % at 10 µM | 2,300 compounds, 19% hits | AID 2105;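 active means dye signal at least 3 control SD above or below untreated wells in both duplicates, raw fluorescence within 3, either direction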;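 further: percent is based on the flux ratio of peak minus minimum fluorescence over baseline F0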
CHO-K1 Tl ctr = parental CHO-K1 activity in KCNQ2 potentiator counter-screen. shares compounds with KCNQ2 enhance. parental CHO-K1 cells, FluxOR thallium flux fluorescence; zero = vehicle mean+3SD, 100% = vehicle-minus-blank window. activity increase over 3SD of controls, % at 10 µM. 1,200 compounds, 43% hits. AID 2282;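 active means signal rise of at least 3 SD above the untreated control mean, in both duplicate wells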;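 further: counter screen of KCNQ2 potentiator hits so any rise reflects channel-independent effects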
KCNQ1 sel pot = tests whether KCNQ2 potentiators also act on human KCNQ1. shares compounds with KCNQ2 enhance. AID 2283. activation over 3SD threshold, % at 10 µM. CHO KCNQ1 stable, FluxOR thallium flux fluorescence; beyond 3SD, as % of vehicle-control signal. 1,200 compounds, 28% hits;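 active means fluorescence ratio rise of at least 3 SD of vehicle wells above their mean, in both replicate wells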
KCNQ2 pot conf = rat KCNQ2 channel potentiator confirmation; shares compounds with KCNQ2 enhance; CHO-KCNQ2 cells, FluxOR thallium flux fluorescence; potentiation, less the hit threshold, % at 10 µM; 1,200 compounds, 68% hits; AID 2287;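 active means fluorescence ratio rising 3 SD or more over the vehicle control mean in both replicates, plus primary screen hit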;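 further: peak minus minimum thallium fluorescence divided by baseline after K/Tl stimulus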
Kir2-1 sel = mouse Kir2.1 off-target activity of KCNQ2 potentiators | shares compounds with KCNQ2 enhance | HEK293 Kir2.1, FluxOR thallium flux fluorescence | activity over 3SD threshold, % at 10 µM | 1,200 compounds, 2% hits;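 active means fluorescence ratio rise of at least 3 SD above the vehicle-control mean, seen in both replicates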
KCNQ2 W236L pot = rat KCNQ2 W236L mutant potentiation by KCNQ2 potentiators; CHO KCNQ2-W236L, automated patch clamp current; 940 compounds, 10% hits; shares compounds with KCNQ2 enhance; AID 2558; current increase over 3SD of negative controls (%), hits give high values, % at 25 µM;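 active means current increase at least 3 SD of the untreated controls above them in both duplicate recordings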
Numbers stand for hits; n = inactive; x = no result shown.

SMILES | KCNQ2 inh | KCNQ2 enhance | Kir21 confirm | HEK293 ctr | others
COc1ccc(CN(CC(=O)NCc2ccccc2)C(=O)CCC(=O)Nc2nccs2)cc1 | n | x | x | x
COc1cc2[nH]c(C(=O)NCc3ccccc3)cc2c(OC)c1OC | n | x | n | n
O=C(COC(=O)CCC(NC(=O)OCc1ccccc1)C(=O)OCC(=O)Nc1ccccc1)Nc1ccccc1 (stereo unspecified) | n | n | x | x
COc1ccsc1NC(=O)OCc1ccc(Cl)cc1 | n | x | x | x
Cc1cc(OC(C)C(=O)NNC(=O)Nc2ccc(F)cc2F)cc(C)c1Cl (stereo unspecified) | n | 7.5 | n | n | CHO-K1 Tl ctr=n;KCNQ1 sel pot=n;KCNQ2 pot conf=n;Kir2-1 sel=n;KCNQ2 W236L pot=n
O=c1c2cc(Cl)ccc2nc(-c2ccccc2)n1O | n | 6.5 | n | 326% | CHO-K1 Tl ctr=5.6;KCNQ1 sel pot=9.7;KCNQ2 pot conf=38;Kir2-1 sel=n;KCNQ2 W236L pot=n
Cc1ccc(Nc2nc(NCCO)c3ccccc3n2)cc1C | n | x | 28% | n
CC(=O)Nc1ccc(NC(=O)c2ccccc2CCc2ccccc2)cc1 | n | x | x | x
Oc1c(CN2CCN(c3ccccn3)CC2)cc(Cl)c2cccnc12 | n | 11 | n | 146% | CHO-K1 Tl ctr=4.1;KCNQ1 sel pot=n;KCNQ2 pot conf=24;Kir2-1 sel=n;KCNQ2 W236L pot=n
CN(C(=O)c1cccc(NC(=O)c2cccs2)c1)c1ccccc1 | n | n | x | x
Cc1ccsc1/C=C1/SC(N2CCOCC2)=NC1=O | n | n | x | x
Cc1cc(CN(C)C(=O)C2CCC(=O)N(CCc3cccc(F)c3)C2)on1 (stereo unspecified) | n | x | x | x
Cc1nn(C(C)C)c(C)c1CN1CCC(C(=O)Nc2cccc(-c3cccc(F)c3)c2)CC1 | n | x | x | x
COC(=O)c1sc(NC(=O)c2ccc(Cn3cc(Cl)cn3)o2)c(C#N)c1C | n | n | x | x
O=S(=O)(c1ccc(F)cc1)N1CCCc2ccccc21 | n | x | 71% | n
O=C(O)CC(CN1C(=O)c2ccccc2C1=O)c1ccccc1 (stereo unspecified) | n | n | x | x
CCCC(=O)OCCNc1cc(Sc2nccn2C)c2nonc2c1[N+](=O)[O-] | n | x | 70% | n
Cc1ccc(C(=O)N2CCN(c3ccc([N+](=O)[O-])cc3)CC2)o1 | n | x | x | x
OCCNc1nc(Nc2cc(Cl)ccc2OC2CCCC2)nc(N2CCCC2)n1 | n | n | x | x
CC12CCC(=O)N1C(C(=O)Nc1nc3ccc(S(C)(=O)=O)cc3s1)CS2 (stereo unspecified) | n | n | x | x
Fc1ccc(C2CCNCC2COc2ccc3c(c2)OCO3)cc1 (stereo unspecified) | -6.2 | n | 48% | n
CCOc1ccc(C(=O)Nc2nnc(SCC(=O)NCC3CCCO3)s2)cc1OCC (stereo unspecified) | n | n | x | x
COCC(=O)NC1CCCCCC1 | n | x | x | x
CCN(CC1COc2ccccc2O1)C(=S)NC1CC2CCC1C2 (stereo unspecified) | n | 11.8 | n | 63.5% | CHO-K1 Tl ctr=37.4;KCNQ1 sel pot=n;KCNQ2 pot conf=n;Kir2-1 sel=n;KCNQ2 W236L pot=n
COC(=O)c1ccc(N2CCCCC2)c(N)c1 | n | x | x | x
SMILES | KCNQ2 inh | KCNQ2 enhance | Kir21 confirm | HEK293 ctr | others
COc1cccc(-c2nnc(Nc3nc4c(F)cccc4s3)o2)c1 | n | 9.74 | n | 234.5% | CHO-K1 Tl ctr=n;KCNQ1 sel pot=36.6;KCNQ2 pot conf=28.7;Kir2-1 sel=n;KCNQ2 W236L pot=n
CCCCOc1ccc(Br)cc1/C(C)=N/NC1=NCCN1 | n | x | n | n
CC1CCN(C(=O)CSc2nc3c(c(=O)n(C)c(=O)n3C)n2C)CC1 | n | n | x | x
CCC(=O)Nc1ccc(NC(=O)C23CC4CC(CC(C4)C2)C3)cn1 | n | x | x | x
O=C(N/C=C\c1ccccc1)NCc1ccc(Cl)cc1Cl | n | x | x | x
CCN(CC)CC#CCC(C)(c1ccccc1)c1ccccc1 | n | x | n | n
O=[N+]([O-])c1cc(Cl)c(O)c2ncccc12 | n | 5.69 | n | n | CHO-K1 Tl ctr=n;KCNQ1 sel pot=65.7;KCNQ2 pot conf=n;Kir2-1 sel=n;KCNQ2 W236L pot=n
COc1ccc(/C=C2\Sc3ccc(C(=O)NCCCN4CCCC4)cc3N(C)C2=O)cc1OC | n | n | x | x
OCCCn1c(C(CO)Nc2nc(-c3ccc(Cl)cc3)cs2)nc2ccccc21 (stereo unspecified) | n | n | x | x
CCCn1nc(NC(=O)CC(C)C)c2cc3cccc(C)c3nc21 | n | 5.3 | n | n | CHO-K1 Tl ctr=n;KCNQ1 sel pot=n;KCNQ2 pot conf=n;Kir2-1 sel=n
COc1ccc(C(=O)CCc2ccccc2)c(O)c1 | n | x | x | x
COc1cc(C(=O)OCC(=O)N2CCC(Cc3ccccc3)CC2)cc(OC)c1OC | n | 5.6 | n | 67% | CHO-K1 Tl ctr=n;KCNQ1 sel pot=n;KCNQ2 pot conf=35;Kir2-1 sel=n;KCNQ2 W236L pot=n
COc1cc(C)c(S(=O)(=O)NOCc2ccccc2)c(C)c1C | n | x | n | n
O=C(CSC1=NS(=O)(=O)c2ccccc2N1)NCc1ccc(F)cc1 | n | x | x | x
CCCCn1c(N)c(N(CCOC)C(=O)c2ccc(N3CCCC3)c([N+](=O)[O-])c2)c(=O)[nH]c1=O | n | x | x | x
CCN(CC)c1ccc(NC(=S)NC(=O)c2ccco2)cc1 | n | 10.7 | n | 203.5% | CHO-K1 Tl ctr=n;KCNQ1 sel pot=n;KCNQ2 pot conf=27.9;Kir2-1 sel=n;KCNQ2 W236L pot=n
Oc1c(Cl)cc(Cl)c2cccnc12 | n | 7.8 | n | 176% | CHO-K1 Tl ctr=n;KCNQ1 sel pot=n;KCNQ2 pot conf=11;Kir2-1 sel=n;KCNQ2 W236L pot=n
Cc1ccc([N+](=O)[O-])c(OCCCN2CCC(Cc3ccccc3)CC2)c1 | n | x | x | x
COc1cc(OC)cc(C(=O)N(Cc2nc(-c3cccc(C)c3)no2)C(C)C)c1 | n | x | x | x
O=C1c2ccccc2NC(c2ccc(Br)s2)N1O (stereo unspecified) | n | 7.8 | n | 288% | CHO-K1 Tl ctr=1.4;KCNQ1 sel pot=27;KCNQ2 pot conf=22;Kir2-1 sel=n;KCNQ2 W236L pot=n
Cc1cc(C)cc(N(CC(=O)N2CCCCCC2)S(C)(=O)=O)c1 | n | x | x | x
CC1(CCC(=O)N2CCCC(Nc3ccc(F)cc3)C2)CC1 (stereo unspecified) | n | x | 51.0% | n
N=c1n(CCN2CCCCC2)c2ccccc2n1CC(O)COc1ccccc1 (stereo unspecified) | n | x | x | x
O=C(Nc1cccc(-c2cccc(Cl)c2)c1)C1CCN(Cc2ccc(CO)o2)CC1 | n | x | 63% | n
COc1nc(SC)nc(Cl)c1Cc1ccc(OC(C)C)cc1 | n | x | x | x
O=C(Nc1cccc(N2C(=O)C3CCCCC3C2=O)c1)c1ccccc1 (stereo unspecified) | n | n | x | x
COc1ccc(CNC(=O)CN2C(=O)COc3ccc(S(=O)(=O)N4CCC(C)CC4)cc32)cc1 | n | n | x | x
Cc1cc2ccccn2c1C(=O)c1ccc([N+](=O)[O-])o1 | n | n | x | x
